Data from PubChem BioAssay AID488969 (Vanderbilt High Throughput Screening Facility, 2010).
Over roughly 110,000 compounds, “z-score” has its median near -0.1; the highest 2% begin near 2. This is one part of a sample in which the highest values are shown more often than they occur. Activity calls are given as the source filed them.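 How the source made its calls: active means z-score in the third read window above 3 or below -3; inactive means the rest.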

The compounds below were run against Metabotropic glutamate receptor 8 (Rattus norvegicus) (UniProt P70579) (assay: mGluR8 Gi/Go-coupled signaling modulation – cell-based, rat, thallium flux, HTS, primary screen (AID 488969)). Conditions: HEK293 rat mGluR8, GIRK (G protein-gated inwardly rectifying potassium channel) thallium flux, FluoZin2; at 10 µM; stronger effect = higher value; submaximal glutamate (EC20) added with thallium.
Chain of Metabotropic glutamate receptor 8 (Rattus norvegicus) (P70579 whole entry, looked up): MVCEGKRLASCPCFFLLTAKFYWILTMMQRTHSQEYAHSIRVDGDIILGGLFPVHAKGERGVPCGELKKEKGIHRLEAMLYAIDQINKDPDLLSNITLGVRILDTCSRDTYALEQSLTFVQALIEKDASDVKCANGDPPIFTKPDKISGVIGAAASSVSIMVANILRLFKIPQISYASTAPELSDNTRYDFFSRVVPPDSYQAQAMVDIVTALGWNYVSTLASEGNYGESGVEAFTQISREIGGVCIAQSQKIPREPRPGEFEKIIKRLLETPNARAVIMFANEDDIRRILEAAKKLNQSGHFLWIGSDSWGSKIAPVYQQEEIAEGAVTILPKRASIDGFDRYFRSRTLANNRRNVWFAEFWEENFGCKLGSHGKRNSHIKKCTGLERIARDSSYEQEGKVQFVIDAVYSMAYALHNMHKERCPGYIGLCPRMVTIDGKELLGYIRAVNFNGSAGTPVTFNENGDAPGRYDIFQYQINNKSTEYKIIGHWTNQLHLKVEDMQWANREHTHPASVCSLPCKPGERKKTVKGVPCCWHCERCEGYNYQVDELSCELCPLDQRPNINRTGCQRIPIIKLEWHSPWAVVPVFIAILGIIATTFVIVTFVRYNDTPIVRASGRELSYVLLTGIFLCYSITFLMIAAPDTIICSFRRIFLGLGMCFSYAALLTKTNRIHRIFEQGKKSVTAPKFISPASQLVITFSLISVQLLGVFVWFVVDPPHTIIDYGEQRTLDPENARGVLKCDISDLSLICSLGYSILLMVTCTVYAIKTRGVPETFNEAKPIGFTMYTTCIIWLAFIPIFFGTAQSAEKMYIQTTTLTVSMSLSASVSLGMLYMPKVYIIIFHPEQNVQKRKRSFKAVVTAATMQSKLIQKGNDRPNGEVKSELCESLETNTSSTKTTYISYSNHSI

Compound	z-score
O=C(Nc1nc2ccc(F)cc2s1)C1CCCO1 (stereo unspecified)	0.535
O=C1c2ccccc2C(=O)N1Nc1ccccc1	4.88 (active)
Cc1cc(=O)[nH]c(N/N=C/c2cccs2)n1	-0.0197
COc1cc2c(cc1NC(=O)COc1ccc3ccccc3c1)oc1ccccc12	-0.183
O=C(Nc1nc(-c2ccccc2)c(-c2ccccc2)o1)c1ccc(F)cc1	13.5 (active)
Cc1ccsc1/C=N/n1c(C2CCCCC2)n[nH]c1=S	0.383
Cc1oc(/C=N/NC(=O)CN(c2ccccc2Br)S(C)(=O)=O)cc1Br	-0.262
O=C(c1ccccc1)c1ccc(OCCCCN2CCCCC2)cc1	-0.455
CN1CCN(Cc2cc(=O)oc3cc4c(cc23)CCC4)CC1	0.745
COC(=O)Cc1[nH]nc2c1C(c1c[nH]c3ccccc13)C(C#N)=C(N)O2 (stereo unspecified)	-0.415
O=C(COc1ccc(Br)cc1Br)NC(=S)N1CCCc2ccccc21	4.66 (active)
COc1ccc(N(CC(=O)NCc2ccccc2OC)S(=O)(=O)c2c(C)nn(C)c2C)cc1	-0.153
O=[N+]([O-])c1ccc(NC(=S)NCCc2ccc(F)cc2)cc1	1.65
CCOc1cc(C(=O)OCC(=O)c2c(C)[nH]c3ccccc23)ccc1OCC(=O)N1CCOCC1	-0.335
Cn1c(=O)[nH]c(=O)c2c1nc(N1CCCCC1)n2CCCSc1nnnn1-c1ccccc1	-0.187
C/C(=N\NC(=O)OC(C)(C)C)c1cccc([N+](=O)[O-])c1	-0.272
Cc1ccc(NC(=O)c2ccc(COc3ccc4c(c3)CCC4)cc2)c(C)c1	3.36 (active)
COc1ccc(NC(=O)CSc2ccc(-c3ccccn3)nn2)cc1OC	-0.397
NC1=NC(=O)/C(=C/c2cccs2)S1	-0.848
Cc1nnc(NC(=O)CCC(=O)NCc2cccs2)s1	-0.0957
CC(=O)Nc1ccc(C(=O)N/N=C/c2cccnc2)cc1	-0.709
Cc1scc(-c2n[nH]c(=S)n2C(C)c2ccccc2)c1C (stereo unspecified)	-1.43
O=C1c2ccccc2C(=O)c2c1ccc(C(=O)N1CCCCC1)c2NCCO	0.68

Compound	z-score
CC(C)n1c(=S)[nH]c2ccccc21	-0.0644
CCOC(=O)Nc1cccc(NC(=O)c2cc(OC)cc(OC)c2)c1	-0.454
Cc1ccc(S(=O)(=O)NC(=NCC(=O)O)c2ccc(F)cc2)cc1	0.317
CCn1c(SCc2ccc(C#N)cc2)nnc1-c1cccc(Cl)c1	-0.177
O=C(COc1ccccc1Cl)Nc1nc(-c2cccs2)cs1	0.4
CN1CCN(C(=O)c2sc(=S)n(-c3ccccc3)c2N)CC1	11.1 (active)
COc1cnc(-c2ccccn2)nc1Sc1ccc(Cl)cc1	-0.328
COc1cccc(CN(C)CC(=O)NC(=O)NCc2ccccc2)c1	0.16
COc1ccc(-c2c[n+]3c4n2CCCCC4=C(c2ccccc2)C3)cc1	2.82
CS(=O)(=O)N(CC(N)=O)c1ccc2c(c1)OCO2	-0.00195
COc1ccc2occ(C(=O)c3ccc(N=C(C)N(C)C)cc3)c2c1	3.46 (active)
O=C(OCC(=O)N1CCc2ccccc21)c1cccc(S(=O)(=O)N2CCCc3ccccc32)c1	-0.134
COc1ccc(NC2=CC(c3ccc(OC)c(OC)c3)N(c3ccc(OC)cc3)C2=O)cc1 (stereo unspecified)	-0.044
O=C(Cn1cc(/C=N/O)c2ccccc21)N1CCOCC1	-0.312
FC(F)(F)c1nnc2ccc(N3CCCC3)nn12	-0.343
CN1C2C=C3C(C#N)=C(N)C(C#N)(C#N)[C@H](c4c(F)cccc4F)[C@H]3C1CC2 (stereo partly specified)	-0.484
CC12CCC(C(=O)N(CSC(=S)N/N=C\c3ccccc3)C1=O)C2(C)C (stereo unspecified)	16.4 (active)
Cc1sc(NC(=S)NC(=O)C(C)(C)C)c(C(N)=O)c1C	-0.0974
Cc1cccc(OCCn2c(=S)[nH]c3ccccc32)c1	2.83
O=C(c1cc2sccc2n1Cc1ccccc1)N1CCCc2ccccc21	-0.795
CC1CCCC(NC(=S)NC(=O)c2cncc(Br)c2)C1C (stereo unspecified)	6.76 (active)
COCc1nnc(NC(=O)CCSc2ccccc2)s1	-0.0854
COc1ccc(NC(=O)c2cc(Cl)ccc2NC(=O)c2ccco2)c(OC)c1	0.354

Compound	z-score
COc1cccc(NC(=O)Nc2cccs2)c1	1.67
O=S(=O)(Nc1ccc(N2CCCCC2)cc1)c1cccs1	-0.488
CCOc1cc(/C=N/O)cc(Br)c1OCC	-0.564
Cc1ccc2nc(NC(=O)Cc3cccs3)sc2c1	0.542
CCc1cc2c(N[C@@H](C)C(=O)O)ncnc2s1	0.00833
O=C(O)[C@H]1CCCC[C@H]1C(=O)NCCc1ccccc1	0.402
Cc1ccc(C)c(NC(=S)NC(NC(=O)/C=C/c2ccccc2)C(Cl)(Cl)Cl)c1 (stereo unspecified)	-0.264
CCOc1ccc(NC(=O)Nc2cccs2)cc1	2.37
CCOc1ccccc1CNS(=O)(=O)c1ccc2c(c1)oc(=O)n2C	-0.853
Cc1ccc(C2C(C=Nc3c(C)n(C)n(-c4ccccc4)c3=O)=C(c3ccccc3)Oc3ccccc32)cc1 (stereo unspecified)	-0.137
O=C(NCCN1CCOCC1)c1cc(Sc2ccccc2Cl)nc2ccccc12	-1.39
COc1ccc(-c2noc(-c3ccc(Cl)cc3[N+](=O)[O-])n2)cc1OC	-0.0457
Cc1ccc(-c2nnc(Nc3ccccc3)o2)cc1	1.1
COc1ccccc1OCC(O)Cn1c(=N)n(Cc2ccccc2)c2ccccc21 (stereo unspecified)	0.691
CCC(=O)Nc1ccc(C(=O)CSc2nnc(CNc3ccc(Cl)cc3)o2)cc1OC	-0.38
Cc1cccc(NC(=S)NCC(c2cccnc2)N(C)C)c1 (stereo unspecified)	0.286
CCOCCn1c(CN(Cc2ccccc2)Cc2ccccc2)nc2c1c(=O)n(C)c(=O)n2C	0.389
Fc1ccc(CCNC(=S)Nc2ccc(F)cc2)cc1	0.103
CC1CC(C)CN(C(=S)Nc2ccc(OC(F)F)cc2)C1 (stereo unspecified)	-0.115
O=C(NC(=S)NCC1CCCO1)c1ccccc1Br (stereo unspecified)	1.6
O=S(=O)(Cc1ccccc1Cl)Nc1ccccn1	1.91
CCOc1ccc(C2c3c(oc4ccccc4c3=O)C(=O)N2CCCN2CCOCC2)cc1 (stereo unspecified)	-0.851
CCOC(=O)c1c(-c2ccccc2)[nH]c2ccc(O)cc12	-0.821

Compound	z-score
C/C(=N\NC(=S)Nc1cccc(C)c1)c1cccc(N)c1	3.42 (active)
CC(C)(C)C(=O)NC(=S)NNC(=O)c1sc2ccccc2c1Cl	13.7 (active)
CCC(=O)NC(=S)NNC(=O)c1ccc(OC)cc1	-0.0696
CCN1CCN(C(=O)C2c3cc(OC)c(OC)cc3C(=O)N(C)C2c2ccc(SC)cc2)CC1 (stereo unspecified)	0.574
Cc1ccc(S(=O)(=O)N(C)/C(=N/S(=O)(=O)c2ccccc2)c2ccccc2)cc1	-0.162
CCOC(=O)c1ccc(NC(=O)CN2C(=O)C(C)SC(C)C2=O)cc1 (stereo unspecified)	-0.088
Cc1nc2ccc(NC(=O)c3ccc(S(=O)(=O)N4CCOCC4)cc3)cc2s1	-0.182
COc1cc(NC(=O)C2CC2C)c(C(=O)O)cc1OC (stereo unspecified)	-0.191
CN(CCO)c1ccc([N+](=O)[O-])cc1C(=O)O	0.404
C=CCNC(=O)/C(=C\c1ccc2c(c1)OCO2)NC(=O)c1ccc(Br)cc1	-0.116
OC(CSc1ccccc1Cl)CN1CCN(c2ccc(F)cc2)CC1 (stereo unspecified)	-0.618
CC(C)Oc1cc(NC(=O)CS(=O)CC(=O)Nc2cccc(C(F)(F)F)c2)c(Cl)cc1Cl (stereo unspecified)	2.75
CNC(=O)N1CCN(C(=O)NC)CC1	-0.168
CCCC(=O)Nc1cc(C)c(NC(=O)C23CC4CC(CC(C4)C2)C3)cn1	0.0448
COc1ccc([N+](=O)[O-])cc1NC(=O)C1CCCO1 (stereo unspecified)	-0.326
O=C(/C=C/c1ccc(Cl)cc1)NC(=S)NN1CCCCC1c1cccnc1 (stereo unspecified)	2.97
CC1(C)Cc2nc3sc4c(SCC(=O)NCc5ccccc5)ncnc4c3cc2CO1	2.31
O=C(Cn1nnc(-c2ccccc2)n1)OCc1csc(-c2ccccc2)n1	-0.49
O=C(NNC(=O)c1ccccc1-n1cccc1)c1ccc(Cl)cc1Cl	0.632
CCOc1ccc(C(=O)NCCc2ccccc2)cc1	0.0133
Cc1ccc(-c2cc(-c3ccccc3C)[nH]n2)c(O)c1	-0.115
COc1ccc2c(-c3ccccc3)cc(SCC(=O)N(C)C3CCS(=O)(=O)C3)nc2c1 (stereo unspecified)	2.36
CN(C)S(=O)(=O)c1cccc(C(=O)NC2CCCc3ccccc32)c1 (stereo unspecified)	-0.104

Compound	z-score
O=c1[nH]cnc2scc(-c3ccccc3)c12	0.259
Cc1cc(C)cc(NC(=S)N=Nc2c(O)n(C)c3ccc(S(=O)(=O)N4CCOCC4)cc23)c1	0.616
Cc1ccc(-n2c(-c3ccc(Br)cc3)c[n+]3c2CCc2ccc4cccnc4c2-3)cc1	4.86 (active)
CC(C)(C)C(C(Oc1ccc(Cl)cc1)n1cncn1)n1nnnc1C(c1cccc(Cl)c1)N1CCCCC1 (stereo unspecified)	0.12
O=C(/C=C/c1ccc(F)cc1)c1ccccc1Br	-0.272
Cc1cc(NC(=O)c2ccc(COc3ccc(Cl)c(C)c3)o2)no1	-0.225
CC1CCCN(CC(O)COc2ccc(Cl)cc2)C1 (stereo unspecified)	0.149
CC(c1ccccc1)n1c(SCC(=O)N2CC(=O)Nc3ccccc32)nc2ccccc2c1=O (stereo unspecified)	4.74 (active)
O=C(c1cccc(C(=O)N2CCN(c3ncccn3)CC2)c1)N1CCN(c2ncccn2)CC1	0.184
O=C(CNC(=S)NC(=O)c1ccc(Cl)cc1)c1ccccc1	1.87
Cc1ccc(-n2nnnc2-c2nc3ccccc3s2)cc1	6.16 (active)
CC(C)C(=O)NC(=S)NCC(=O)c1ccccc1	-0.37
O=C(c1cccc(Br)c1)c1cn(-c2ccccc2)nc1C(=O)c1ccccc1	-0.106
CC1C/C(=N/N=C2/NC(=O)CS2)CC(C)(C)C1 (stereo unspecified)	-0.18
CCc1ccccc1NC(=S)N1CCC(C(=O)c2ccc(F)cc2)CC1	0.202
CC(/C=N/NC(=O)c1nn(C)c(C)c1Br)=C\c1ccccc1	-0.0235
O=C(Cc1ccccc1)Nc1c[nH]c(=O)[nH]c1=O	-0.449
O=[N+]([O-])c1ccc(/C=N/NC(=S)Nc2ccccc2F)o1	6.05 (active)
CC(C)CC(=O)NC(=S)Nc1nc(-c2ccc(Cl)cc2)cs1	0.0823
